# Experiments:
# Type in all cases: functional
# Plasmodium falciparum [1] = test: GSK_TCMDC: Inhibition of Plasmodium falciparum 3D7 in whole red blood cells, using parasite LDH activity as an index of growth. Test compounds present at 2uM
# Plasmodium falciparum [2] = test: GSK_TCMDC: Inhibition of Plasmodium falciparum Dd2 in whole red blood cells, using parasite LDH activity as an index of growth. Test compounds present at 2uM
# HepG2 = test: GSK_TCMDC: Percent inhibition of human HepG2 cell line. Test compounds present at 10uM.
Compound,Inhibition (Plasmodium falciparum [1]),Inhibition (Plasmodium falciparum [2]),Inhibition (HepG2)
C=CCOc1ccc(C2C(C(=O)OC)=C(C)NC3=C2C(=O)c2ccccc23)cc1OC (stereo unspecified),82%,65%,0%
CS(=O)(=O)NCCCNCc1ccc(-c2ccc(-c3nc4cc(F)ccc4[nH]3)cc2)cc1.O=C(O)C(F)(F)F,100%,97%,17%
NC(=O)c1cccc(CNCc2ccc(-c3cccc(-c4nc5ccccc5[nH]4)c3)cc2)c1.O=C(O)C(F)(F)F,100%,94%,29%
CCCCNC(=O)c1[nH]c2c(NC(=O)COc3ccccc3)cccc2c1-c1cccc(NC(=O)C(N)CO)c1 (stereo unspecified),87%,0%,11%
O=C(NCCCCN1CCN(c2cccc(Cl)c2Cl)CC1)c1ccc2c(c1)CCN(C1CCC1)CC2,95%,31%,97%
NCc1ccc(CNCc2cccc(-c3ccc(-c4nc5cc(C(F)(F)F)ccc5[nH]4)cc3)c2)cc1.O=C(O)C(F)(F)F,98%,90%,13%
O=C(/C=C/c1ccc(Cl)c(Cl)c1)NCCCCCN1CCC(NC(=O)Nc2ccc3c(c2)OCO3)CC1,100%,5%,12%
Br.Oc1ccccc1CCNCC1CCc2ccccc2C1 (stereo unspecified),98%,98%,37%
CCCn1cc2c(ccc3nc(N)nc(N)c32)n1,95%,0%,65%
O=C(Nc1ccc(N2CCNCC2)cc1)c1ccn2ncc(-c3cccc(Cl)c3)c2n1,96%,53%,79%
CC1CCCN(S(=O)(=O)c2cc(Br)cc3c2N(C(=O)C2CC2)CC3)C1 (stereo unspecified),83%,70%,0%
CC(C)CCNCC(O)Cn1c2ccc(Cl)cc2c2cc(Cl)ccc21 (stereo unspecified),99%,99%,36%
O=C(/C=C/c1ccc(Cl)c(Cl)c1)N1CCC(CN2CCC(Cc3cc4ccccc4[nH]3)CC2)CC1,96%,56%,49%
Cc1cc2ccc(-c3cccc(CN)c3)cc2nc1N.Cl,100%,1%,0%
O=[N+]([O-])c1cc(C(c2ccc(O)c([N+](=O)[O-])c2)C(Cl)(Cl)Cl)ccc1O,93%,98%,2%
COc1ccccc1CCNc1ncnc2c1[nH]c1ccc(F)cc12,95%,68%,49%
CCN(CC)C(C)(C)CN(Cc1ccc(-c2ccc(C(F)(F)F)cc2)cc1)C(=O)Cn1c(CCc2cccc(F)c2F)nc(=O)c2ccccc21.O=C(O)C(O)C(O)C(=O)O,91%,79%,53%
Cc1ccc2c(c1)NCC21CCN(C[C@@H](O)C2CCN(c3ccnc(Cl)c3)CC2)CC1C (stereo partly specified),87%,69%,46%
O=C(CCNc1ccnc(NCCc2ccccc2)n1)Nc1ccccc1.O=C(O)C(F)(F)F,89%,19%,7%
COc1ccc(C(=O)Nc2cc(Cl)c3c(c2)C2CCCN2CC3)cc1C(F)(F)F.Cl (stereo unspecified),99%,33%,35%
Cc1cc(F)ccc1C1CCN(CCCCNC(=O)c2ccc(NC(=O)c3ccc(Cl)cc3)cc2)CC1,100%,79%,19%
COc1ccc(Cc2c(N)nc3nc(N)nc(N)c3c2C)cc1.Cl,94%,3%,64%
Cc1ccc(NC(=O)c2ccnc(N3CCN(c4ccncc4)CC3)c2)cc1F.O=C(O)C(F)(F)F,94%,12%,43%
CCOc1ccc(-c2nonc2NC(=O)c2ccco2)cc1OCC,97%,77%,3%

Compound,Inhibition (Plasmodium falciparum [1]),Inhibition (Plasmodium falciparum [2]),Inhibition (HepG2)
CC(C)C(=O)ONC1=NC(C)(C)N(OCCCOc2cc(Cl)c(Cl)cc2Cl)C(NOC(=O)C(C)C)=N1,92%,93%,64%
Cc1cccc2nc(-c3ccc(-c4ccc(NC(=O)NCc5ccccc5)cc4)s3)[nH]c12,93%,8%,79%
Cc1c(-c2ccc3c(c2)C(NCCCN2CCCCC2)CC3)cnc(N)c1C.Cl (stereo unspecified),97%,3%,4%
CN(C)c1c(CNCCCCCCNCc2ccc3ccccc3c2N(C)C)ccc2ccccc12.CS(=O)(=O)O,100%,51%,100%
CCN(CC)CCCNC(=O)/C(=C/C=C/c1cc2cc(Cl)c(Cl)cc2[nH]1)OC.Cl,84%,21%,38%
CCNc1cc(C(=O)N[C@@H](Cc2ccccc2)[C@H](O)CN[C@@H]2CCc3ccccc32)cc(N2CCCCS2(=O)=O)c1,98%,97%,0%
CC(C)(c1ccccc1)c1ccc(O)c(CN2CCOCC2)c1,99%,88%,0%
Cc1cc(N/N=C/c2ccccc2[N+](=O)[O-])c2cc(C(F)(F)F)ccc2n1,97%,39%,0%
CSc1nc2nc(C)c(Cc3cccc(C(F)(F)F)c3)c(C)n2n1,98%,95%,4%
CC1CCCC(C)N1C[C@@H](O)CNS(=O)(=O)c1cccc(C(F)(F)F)c1.Cl (stereo partly specified),99%,2%,4%
COc1ccc(-c2ccc(CNC(=O)c3ccc(C#N)cc3)c(F)c2)cc1CN1CCCN(C)CC1.O=C(O)C(F)(F)F,90%,1%,6%
CC(=O)Nc1nc(C(=O)Nc2cccc(-c3cccc(-c4nc5cc(F)ccc5[nH]4)c3)c2)cs1,100%,100%,39%
CCCCC1(NC(=O)[C@@H](Nc2ccc(C#N)c3ccccc23)C2CCCCC2)CCCCC1.O=C(O)C(F)(F)F,91%,84%,8%
O=C(O)C(F)(F)F.OC1CCCN(Cc2ccc(-c3ccc(-c4nc5ccccc5[nH]4)cc3)cc2)C1 (stereo unspecified),100%,77%,46%
COc1ccc(C2C(C(=O)Nc3ccc(C)c(F)c3)c3cc(OC)c(OC)cc3C(=O)N2C)cc1 (stereo unspecified),81%,26%,6%
O=C(/C=C/c1ccc(Cl)c(Cl)c1)NCCCCCN1CCC(C(=O)Nc2ccc(Cl)cc2)CC1,100%,0%,42%
Cc1cc(C(=O)OCC(=O)Nc2c(C)n(C)n(-c3ccccc3)c2=O)c(C)n1-c1ccc(F)cc1,100%,99%,0%
CS(=O)(=O)NCCCNCc1cccc(-c2csc(-c3nc4ccccc4[nH]3)c2)c1.O=C(O)C(F)(F)F,95%,9%,23%
O=C1COc2ccccc2N1C/C=C(\CN1CCC(c2ccccc2)CC1)c1cc(Cl)cc(Cl)c1,91%,72%,14%
Cc1cc2nc(-c3ccc(C(=O)NC4CCN(Cc5ccccc5)CC4)s3)[nH]c2cc1C,99%,82%,33%
CC(CN(C)C)C(=O)Nc1ccc(-c2ccc(-c3nc4ccccc4[nH]3)cc2)cc1 (stereo unspecified),99%,83%,2%
Cc1cc(NC(=O)Nc2ccc3ncccc3c2)c2ccccc2n1,93%,27%,6%
Cc1cc(=NN=Cc2ccccc2Cl)c2cc(F)ccc2[nH]1,100%,4%,5%
